In the library only some 1.9% were active in any assay of this set; here they are far more common.
Ba/F3 V617F tox: reduced viability of JAK2V617F-dependent Ba/F3 cells, primary screen, JAK2V617F inhibitor project, cell-based, Ba/F3 EpoR-JAK2V617F, luminescence | ATP luminescence | inhibition, % at 5.6 µM | actives 1.1% (n = 220,000) | AID 1446, 2008;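 active = inhibition above the campaign mean plus 3 SD over all tested compounds, cut at about 24% in these data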;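 also: cytokine-independent growth of Ba/F3 cells driven by EpoR plus mutant JAK2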
IEC-6 tox: cytotoxicity in IEC-6 intestinal epithelial cells, primary screen, cytotoxicity control for KLF5 inhibitor project, cell-based, luminescence; IEC-6 cytotoxicity, luminescence viability; inhibition, % at 5 µM; actives 0.78% (n = 290,000); AID 1825, 2009; in the data active = inhibition above about 22%
BaF3 tox: parental Ba/F3 cell viability inhibition, counter-screen for JAK2V617F inhibitor project, murine pro-B, CellTiter-Glo luminescence; CellTiter-Glo ATP luminescence; inhibition, % at 5.6 µM; actives 1.1% (n = 220,000); AID 1486, 2009;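 active = inhibition above a per-campaign cutoff, the mean inhibition of all tested compounds plus 3 SD, cut at about 27% in these data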
APP transl inh: inhibitors of APP translation via 5'UTR reporter, primary screen, APP 5'UTR luciferase, SH-SY5Y cells; SH-SY5Y APP 5'UTR-luciferase reporter, luminescence; inhibition, % at 2 µM; actives 0.82% (n = 190,000); AID 1285, 2008;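 active = inhibition above a set limit, derived from the sample mean plus 3 SD, cut at about 45% in these data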
KLF5 inhibitor: KLF5 expression inhibitors, primary screen, DLD-1 cells, luminescence; AID 1700, 2009; actives 0.23% (n = 290,000); inhibition, % at 5 µM; DLD-1 KLF5 promoter-luciferase reporter;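 active = inhibition above a per-plate limit of that plate's mean compound inhibition plus 3 SD, cut at about 60% in these data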;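 also: higher means less KLF5 promoter-driven luciferase light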
Of the large screens only hits and unclear results are named; the others gave an inactive call.

COc1ccc(-c2noc(C3CCCN(S(=O)(=O)c4cccc(Cl)c4C)C3)n2)cc1OC (centres undefined)	none
COc1ccc(N2CC(C(=O)Nc3ncccc3C)CC2=O)cc1 (centres undefined)	BaF3 tox 101
COc1ccc(NC(=O)CS(=O)c2cccc(Cl)c2)cc1 (centres undefined)	none (no result: Ba/F3 V617F tox, BaF3 tox, APP transl inh)
COc1cc(C(=O)NCCc2cc3c(OC)ccc(OC)c3[nH]c2=O)cc(OC)c1OC	none
Cc1ccc(NC(=O)COC(=O)c2ccc([N+](=O)[O-])s2)c(C)c1	APP transl inh 58.1
O=C(Nc1cnn(Cc2c(Cl)cccc2Cl)c1)C(c1ccccc1)c1ccccc1	APP transl inh 78
CN(C)CC(C(=O)c1ccccc1)c1ccccc1 (centres undefined)	APP transl inh 93.9
O=C(OCc1nc(-c2ccccc2)oc1COC(=O)c1ccco1)c1ccco1	BaF3 tox 54
CCOC(=O)c1c(NC(=O)Cn2nnc(-c3ccc(Cl)cc3)n2)sc(CC)c1C	none
O=C(COc1ccccc1Cl)Nc1cnn(Cc2ccccc2)c1	none
CCOC(=O)C1=NN(c2ccc(OC)cc2)C(c2ccccc2)CC1=O (centres undefined)	none
Brc1ccccc1C1=Nn2c(nnc2-c2ccco2)SC1	none (no result: APP transl inh)
C/C(CC(C)(C)C1CCCCC1)=N\NC(N)=S	Ba/F3 V617F tox 80, BaF3 tox 73
O=C(c1ccco1)N1N=C(c2ccc(Cl)cc2)CC1(O)C(F)(F)F (centres undefined)	none
O=C(COC(=O)CN1C(=O)c2ccccc2C1=O)Nc1ccc(S(=O)(=O)N2CCCC2)cc1	APP transl inh 50
Cc1sc(NC(=O)c2ccc(=O)n(C)n2)nc1-c1ccccc1	Ba/F3 V617F tox 44, BaF3 tox 45
C=CCn1c(O)c(N=NC(=S)Nc2cccc(C)c2)c2ccccc21	APP transl inh 66
O=c1cc(O)nc(SCc2ccccc2)n1-c1ccc(F)cc1	BaF3 tox 31
O=C(NC(Cc1ccccc1)C(=O)O)/C(=C/c1ccc(Cl)cc1)NC(=O)c1ccccc1 (centres undefined)	BaF3 tox 37.4
CCN(CC(=O)Nc1ccccc1OC)CC(=O)Nc1ccccc1-c1ccccc1	IEC-6 tox 24
O=[N+]([O-])c1ccc(Nc2ccccc2)c2nonc12	none (no result: Ba/F3 V617F tox, BaF3 tox, APP transl inh)
COc1cc(C(=O)Nc2ccc3c(c2)CCN3C(C)=O)cc(OC)c1OC	Ba/F3 V617F tox 78.2, IEC-6 tox 40.1, BaF3 tox 79.2, APP transl inh 81.0
C=CCc1c(C)[nH]c2ccc(C)cc2c1=O	none
Cc1ccnc(NC(c2cccnc2)c2ccc3cccnc3c2O)c1 (centres undefined)	none
CC(=O)Oc1ccc(N2C(=O)C3C4C=CC(O4)C3C2=O)cc1 (centres undefined)	none
C#CC[N+]1(CC#Cc2ccccc2)CCCCC1	Ba/F3 V617F tox 46.2, BaF3 tox 59.2
O=C(N/N=C/c1ccc([N+](=O)[O-])s1)c1ccncc1	none
N#Cc1ccc(Nc2ccccc2)c(N)c1	none
O=C(N1CCCCC1)N1CCCN(C(=O)N2CCCCC2)CC1	none
Oc1ccccc1-c1nnc(SCCN2CCOCC2)n1Cc1ccccc1	Ba/F3 V617F tox 94, BaF3 tox 83
O=S(=O)(Nc1ccncc1Cl)c1ccccc1	none
O=C(Cn1ncc2c([nH]c3ccccc32)c1=O)Nc1ccc(F)cc1F	none (no result: Ba/F3 V617F tox, BaF3 tox, APP transl inh)
O=C1c2ccccc2C(=O)N1CCCc1nc(-c2ccc(Cl)cc2)no1	none
Cc1ccc(/C=N/NC(=O)c2nnn(-c3nonc3N)c2CN(C)C2CCCCC2)cc1	none (no result: Ba/F3 V617F tox, BaF3 tox, APP transl inh)
CC(C)CN1C(=O)NC(NC(=O)c2ccco2)(C(F)(F)F)C1=O (centres undefined)	BaF3 tox 95
O=C(NNC(=O)c1cccs1)c1ccco1	none
O=c1[nH]cnc2c1sc1nc3c(c(-c4ccc(Cl)cc4)c12)CCC3	APP transl inh 51
COCC(C)n1c(SCc2nc3ccccc3c(=O)[nH]2)nc2ccccc2c1=O (centres undefined)	IEC-6 tox 34
O=C(CSc1cccc[n+]1[O-])c1cccs1	none
CCCSC1C(C)=C(C)C(=O)N1Cc1ccccc1 (centres undefined)	none (no result: Ba/F3 V617F tox, BaF3 tox, APP transl inh)
c1ccc(N2CCN(c3nnnn3-c3ccccc3)CC2)cc1	APP transl inh 48
COC(=O)c1ccc(S(=O)(=O)N2C3CCC2CC(NC(=O)NC2CCCCC2)C3)cc1 (centres undefined)	none
O=C1SCC(c2ccccc2)=NN1Cc1ccccc1	BaF3 tox 32
CC[N+]1(CC)CC2=Cc3c(ccc4ccccc34)C(C)C2C1 (centres undefined)	Ba/F3 V617F tox 62.8, BaF3 tox 54.0 (no result: APP transl inh)
Cn1c(=O)c(=O)n(C)c2cc(S(=O)(=O)N3CCc4ccccc43)ccc21	BaF3 tox 30.6
CCOC(=O)C1=C(Cc2ccc(OC)cc2)C(=O)c2ccccc2C1=O	APP transl inh 72
O=C(COC(=O)CCN1C(=O)c2ccccc2C1=O)Nc1ccc(S(=O)(=O)N2CCCC2)cc1	none
CC(=O)N1CCc2cc(S(=O)(=O)NCCCN3CCN(Cc4ccccc4)CC3)ccc21	APP transl inh 63
COc1ccc(CCn2c(N)c(C(=O)NCc3ccco3)c3nc4ccccc4nc32)cc1	Ba/F3 V617F tox 37, BaF3 tox 38
Cc1ccc(-c2nc(C)sc2CC(=O)NCc2ccco2)cc1	none
COc1ccc(-c2cnnc(N/N=C/c3ccc(-c4ccc([N+](=O)[O-])cc4)o3)n2)cc1	APP transl inh 90
O=C(NCN1C(=O)C2C3C=CC(C3)C2C1=O)Nc1cccnc1 (centres undefined)	none (no result: APP transl inh)
O=C1N/C(=C/c2ccc(N3CCOCC3)o2)C(=O)N1c1cccc(Cl)c1	APP transl inh 76
CCC(C)NCCCOc1ccc([N+](=O)[O-])cc1 (centres undefined)	none
O=c1cc(CNc2ccc(Br)cc2)nc2sccn12	none
COc1ccc(OC)c(C(=O)c2ccc(C(=O)c3cc(OC)ccc3OC)cc2)c1	none
CCN(CC1CCCO1)C(=O)CCc1nnc(Cc2ccc3c(c2)OCO3)o1 (centres undefined)	BaF3 tox 82
COc1ccc(N2CC(C(=O)N/N=C/c3ccc(C)cc3)CC2=O)cc1 (centres undefined)	APP transl inh 83
Cc1[nH]c2ccccc2c1/C=C/c1cc[n+](C)cc1	Ba/F3 V617F tox 84.9, BaF3 tox 76.6
Cn1cc(C(=O)c2ccc(Cl)cc2)cc1-c1nc2ccccc2n1C	BaF3 tox 47 (no result: APP transl inh)
CCCCNc1ncnc2c1cnn2-c1ccc(C)cc1C	none
